Inhibition data for 53 compounds are collected here from PubChem BioAssay.

Values without a mark were called inactive. The source made the active and inactive calls. Unless noted, no stated cut-off is given here; in the data, active means inhibition above about 42%; inactive means the rest.

A short description of assay [1]: StAR promoter reporter inhibitors, counter-screen for LRH-1 inverse agonist project, cell-based, luminescence, high throughput (AID 651611; in the data active means inhibition above about 28%). The following applies: StAR promoter luciferase reporter counterscreen, at 3.6 µM, hits give high values. Background: Counterscreens check selectivity or assay interference.
For assay [2], the target named is Nuclear receptor subfamily 5 group A member 2 (Homo sapiens) (UniProt O00482). In words: LRH-1 (NR5A2) inverse agonists, retest, confirmation, cell-based, luminescence (AID 651613).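 Further: HEK293T cells co-transfected with LRH-1 and StAR promoter luciferase reporter; 0% = vehicle wells and 100% = parental cells lacking receptor.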 The following applies: cell-based LRH-1 luciferase reporter, inverse agonism; at 3.6 µM; hits give high values. In general terms: A reporter such as luciferase makes a cellular process visible.
Sequence of Nuclear receptor subfamily 5 group A member 2 (Homo sapiens) (O00482 whole entry, looked up): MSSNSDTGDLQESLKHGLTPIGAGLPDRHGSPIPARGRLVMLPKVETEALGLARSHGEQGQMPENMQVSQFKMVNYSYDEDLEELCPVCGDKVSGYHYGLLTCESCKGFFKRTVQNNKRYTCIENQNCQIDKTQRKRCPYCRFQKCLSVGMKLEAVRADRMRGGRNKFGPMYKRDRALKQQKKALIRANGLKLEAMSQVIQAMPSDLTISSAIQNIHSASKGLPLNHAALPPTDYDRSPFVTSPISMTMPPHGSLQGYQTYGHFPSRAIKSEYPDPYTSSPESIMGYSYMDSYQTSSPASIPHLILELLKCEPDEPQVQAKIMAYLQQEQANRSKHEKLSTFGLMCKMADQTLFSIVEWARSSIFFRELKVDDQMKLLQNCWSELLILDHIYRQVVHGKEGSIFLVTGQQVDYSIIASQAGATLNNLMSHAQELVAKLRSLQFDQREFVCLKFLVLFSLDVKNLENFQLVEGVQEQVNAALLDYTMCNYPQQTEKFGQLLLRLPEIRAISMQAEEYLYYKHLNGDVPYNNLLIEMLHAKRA

The target of assay [3] is Steroidogenic factor 1 (Homo sapiens) (UniProt Q13285). Kind of assay: SF1 (NR5A1) inverse agonists, counter-screen for LRH-1 inverse agonist project, cell-based, luminescence, high throughput (AID 651614; in the data active means inhibition above about 44%;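 further: cells cotransfected with StAR promoter reporter and SF1 expression vector; 0% = vehicle on cells with receptor and 100% = vehicle on cells lacking receptor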). As to conditions: cell-based SF1 luciferase reporter, at 3.6 µM, hits give high values.
Sequence of Steroidogenic factor 1 (Homo sapiens) (Q13285 whole entry, looked up, the tested form may be a part): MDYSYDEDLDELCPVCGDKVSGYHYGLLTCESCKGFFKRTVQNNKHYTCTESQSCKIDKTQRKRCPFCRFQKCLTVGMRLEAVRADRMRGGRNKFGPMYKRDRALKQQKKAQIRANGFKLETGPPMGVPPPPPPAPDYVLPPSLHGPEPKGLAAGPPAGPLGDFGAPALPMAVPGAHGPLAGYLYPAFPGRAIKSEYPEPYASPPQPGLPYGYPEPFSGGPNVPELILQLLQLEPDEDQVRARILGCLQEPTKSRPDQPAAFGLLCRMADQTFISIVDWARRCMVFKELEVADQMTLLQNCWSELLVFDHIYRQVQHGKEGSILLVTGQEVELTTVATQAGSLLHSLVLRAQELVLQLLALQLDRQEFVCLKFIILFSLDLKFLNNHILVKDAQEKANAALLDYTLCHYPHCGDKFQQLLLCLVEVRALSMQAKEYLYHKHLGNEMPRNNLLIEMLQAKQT
Assay [4] is described as follows: VP16 transactivation reporter inhibitors, counter-screen for LRH-1 inverse agonist project, cell-based, luminescence, high throughput (AID 651615; in the data active means inhibition above about 33%). As to conditions: Gal4-VP16 luciferase reporter cells, at 3.6 µM, hits give high values.

Turning to `Cc1cc(OCC(=O)NC2CC2)c2c(C)c(C)c(=O)oc2c1`, the inhibition in assay [1] was 13.4%; in assay [2], 65.4% (active); in assay [3], 53.2% (active); in assay [4], -21.9%.
Taken in the same sequence, the figures for `Cc1nnsc1C(=O)NC1CCCc2c1cnn2-c1ccc(F)cc1F` (configuration not stated) were 19.6%, 59.4% (active), 55.4% (active) and 55.9% (active).
Taken in the same sequence, the figures for `COc1ccc(-c2ccc(C(=O)NCc3ccncc3)c3occc23)c(C)c1` were 29.2% (active), 69.7% (active), 70.1% (active) and 46.4% (active).
On to `CC[C@H](CO)Nc1nc(Nc2cccc(Cl)c2)c2ncn(C(C)C)c2n1`, for which the inhibition in assay [1] is 26%; in assay [2], 49.3% (active); in assay [3] it was 38.4%; in assay [4], 35.9% (active).
Take `COc1ccc(-c2cc(-c3ccc(O)cc3)nc(N)c2C#N)cc1`: the inhibition in assay [1] was 27.8% (active); in assay [2], 58.3% (active); in assay [3], 49% (active); in assay [4], -19.5%.
Consider `COc1cc([N+](=O)[O-])ccc1NC(=O)C[n+]1ccccc1`, for which the inhibition in assay [1] is 15.1%; in assay [2], 58.8% (active); in assay [3], 55.6% (active); in assay [4], 3.98%.
With `CC(=O)Nc1ncc(Cc2cc(Cl)ccc2Cl)s1`, the inhibition in assay [1] is 11.1%; in assay [2] it was 50.2% (active); in assay [3], 46.7% (active); in assay [4] it was 2.54%.
Take `CC1(C)Cc2ccccc2-c2nnnn21`: the inhibition in assay [1] was 3.18%; in assay [2], 14.1%; in assay [3] it was 2.39%; in assay [4], -5.72%.
For `CC(C)C(=O)Nc1ccc(C(=O)CN2C(=O)NC3(CCOc4ccccc43)C2=O)cc1` (configuration not stated), the inhibition is 8.93% in assay [1], 37.1% in assay [2], 36.7% in assay [3] and 7.98% in assay [4].
Taken in the same sequence, the figures for `COc1ccc(Cc2c(-c3cccc(Cl)c3)nc3cc(C)c(Br)c(C)n23)c(C)c1` were 3.35%, 41.3% (active), 36.9% and -4.66%.
The matching figures for `COc1ccc(NC(=O)c2cc(-c3cc(F)ccc3OC)n[nH]2)cc1OC`: 28.8% (active), 43.6% (active), 49.4% (active) and 52% (active).
The matching figures for `O=C(OCC(=O)N1CCN(c2ccccc2)CC1)c1ccc2ccccc2n1`: 9.44%, 33%, 22.3% and 2.06%.
Regarding `COc1cc(NC(=O)c2ccc([N+](=O)[O-])o2)ccc1NC(=O)c1cccs1`, the inhibition in assay [1] was 30.9% (active); in assay [2] it was 61.1% (active); in assay [3] it was 61.9% (active); in assay [4], -9.17%.
The matching figures for `CC(=O)Nc1ccc(NC(=O)CSc2nnnn2C2CCCCC2)cc1`: 17%, 57.9% (active), 44.5% (active) and -1.05%.
The matching figures for `CCCc1cc(=O)oc2cc(OCC(=O)N3CCN(C(=O)C4COc5ccccc5O4)CC3)ccc12` (configuration not stated): 8.6%, 63.4% (active), 55.5% (active) and 3.04%.
Taken in the same sequence, the figures for `COc1cc(C(=O)NN=Cc2ccc(N(C)C)cc2)cc(OC)c1OC` were 37.3% (active), 37.8%, 51.1% (active) and 22.3%.
`CN(C)c1ccc(C(=O)OCC(=O)Nc2ccc(N3CCOCC3)cc2)cc1`: the inhibition in assay [1] is -5.42%; in assay [2], 62% (active); in assay [3], 55.8% (active); in assay [4], -6.21%.
Taken in the same sequence, the figures for `CC(=O)N1CCc2c(sc(NC(=O)Cc3ccc(F)cc3)c2C#N)C1` were 21.4%, 65.3% (active), 57.6% (active) and -35.5%.
Taken in the same sequence, the figures for `Cc1cccc(CSC(Nc2ccc(F)cc2)=C(C#N)C#N)c1` were -5.34%, 35%, 29.4% and 17.7%.
The matching figures for `Cc1cc(C)c2sc(NC(=O)c3ccc([N+](=O)[O-])o3)nc2c1`: -1.04%, 54.4% (active), 53.5% (active) and -7.08%.
Regarding `CC(=O)Nc1cc(-c2cccc(N)c2)cn2c(-c3ccc(C(C)=O)cc3)cnc12`, the inhibition in assay [1] is 19.6%; in assay [2], 33.4%; in assay [3] it was 36.5%; in assay [4] it was -13.4%.
The matching figures for `Cc1ccc(C)c(NC(=O)CSc2nc3[nH]ncc3c(=O)[nH]2)c1`: 6.04%, 58.1% (active), 56% (active) and 7.57%.
For the compound `Cc1ccc(SCC(=O)Nc2ccc(N3CCOCC3)cc2)cc1C`, the inhibition in assay [1] was -0.13%; in assay [2], 51.6% (active); in assay [3], 47.2% (active); in assay [4], -10.5%.
The matching figures for `CO/N=C/C(=N\Nc1cc(OC)cc(OC)c1)C(=O)c1ccccc1`: 13.2%, 63.4% (active), 58.3% (active) and 0.16%.
Turning to `CSCc1c(C(=O)Nc2ccccc2N2CCOCC2)oc2ccccc12`, the inhibition in assay [1] was 7.6%; in assay [2] it was 65.9% (active); in assay [3], 62.5% (active); in assay [4], 14.2%.
The matching figures for `Cc1ccc[n+](CC(=O)Nc2ccc(Cl)c([N+](=O)[O-])c2)c1`: 9.69%, 47% (active), 39.2% and 13.9%.
Taken in the same sequence, the figures for `CCn1c2ccccc2c2cc(/C=N/n3c(C)nnc3C)ccc21` were 27.4%, 26.4%, 38.5% and -25%.
With `Cc1cc(Br)ccc1NC(=O)CN1C(=O)C2CC=CCC2C1=O` (configuration not stated), the inhibition in assay [1] is 7.07%; in assay [2] it was 61.7% (active); in assay [3] it was 44.1% (active); in assay [4] it was -7.81%.
The matching figures for `O=C(Nc1ccc(NC(=O)c2ccc([N+](=O)[O-])o2)cc1Cl)c1ccco1`: 19.6%, 59.8% (active), 73% (active) and -20.2%.
Taken in the same sequence, the figures for `O=[N+]([O-])c1ccc(COc2cccc(CNc3ccc(Br)cc3)c2)cc1` were 3.67%, 48.8% (active), 37.4% and -6.59%.
Taken in the same sequence, the figures for `O=C(c1cccc(Cl)c1)N1CCCC(c2ccc(Cl)cc2)=N1` were 2.78%, 49.8% (active), 57.3% (active) and 3.04%.
In the case of `O=C(Cc1ccccc1)N/N=C/c1ccc([N+](=O)[O-])s1`, the inhibition in assay [1] is 2.21%; in assay [2], 60% (active); in assay [3], 62.1% (active); in assay [4] it was -9.91%.
Taken in the same sequence, the figures for `COc1ccc(OC)c(C2NC(=O)c3sc(=S)n(-c4ccccc4)c3N2)c1` (configuration not stated) were 10.5%, 53.5% (active), 45.4% (active) and -4.35%.
The matching figures for `COc1ccc(OCCNC(=O)C2(C)CCN2Cc2ccc(SC)cc2)cc1` (configuration not stated): 1.32%, 46% (active), 45.9% (active) and 2.76%.
The matching figures for `CCOCC(=O)Nc1ccc([N+](=O)[O-])cc1C`: 9%, 59.1% (active), 57.7% (active) and 4.94%.
With `O=C(CCl)Nc1cccn2ncnc12`, the inhibition is 33.1% (active) in assay [1], 49.3% (active) in assay [2], 54.6% (active) in assay [3] and -31.4% in assay [4].
Taken in the same sequence, the figures for `CC1=C(n2nnc([N+](=O)[O-])n2)C(c2cccnc2)C(C#N)=C(N)O1` (configuration not stated) were 6.01%, 17.6%, 21.5% and -0.44%.
The matching figures for `Cc1c(Cl)cccc1NC(=O)CSc1nnc(C)n1CC1CCCO1` (configuration not stated): -4.11%, 38.1%, 14.9% and -6.95%.
As for `CCN(CC)S(=O)(=O)c1cc(NC(=O)CCCOc2ccc(C(C)=O)cc2)ccc1C`, the inhibition was 2.6% in assay [1], 42.6% (active) in assay [2], 19.8% in assay [3] and 21.1% in assay [4].
The matching figures for `CCOC(=O)c1cnc(-n2nc(C)cc2C)nc1NC1CCCC1`: 0.01%, 56.9% (active), 52.4% (active) and 9.25%.
In the case of `CCN(CC)c1ccc(C2=NNC(=O)CC2C)cc1[N+](=O)[O-]` (configuration not stated), the inhibition is -14.3% in assay [1], 17% in assay [2], 21.7% in assay [3] and -1.3% in assay [4].
In the case of `Cc1ccc2c(c1)Oc1ccc(NC(=O)CCl)cc1C(=O)N2`, the inhibition was 61.7% (active) in assay [1], 68.3% (active) in assay [2], 75.6% (active) in assay [3] and 16.8% in assay [4].
The matching figures for `CC(=O)c1ccc(-c2cnc3c(NC=O)cc(-c4ccc(S(C)(=O)=O)cc4)cn23)cc1`: 31.7% (active), 74.8% (active), 70.3% (active) and -0.51%.
Taken in the same sequence, the figures for `Cc1c(NC(=S)NC(=O)c2ccc(Cl)cc2)c(=O)n(-c2ccccc2)n1C` were 11.3%, 51.5% (active), 33.4% and -1.07%.
The matching figures for `COCc1cccc(-c2csc(C(C)(O)c3cccc(OC)c3)n2)c1` (configuration not stated): -0.93%, 45.2% (active), 29.1% and 11.7%.
For `COc1ccccc1-n1c(SCC(=O)Nc2ccc(Cl)cc2)nc(O)c(Cc2ccccc2)c1=O`, the inhibition in assay [1] was 16.2%; in assay [2], 55.1% (active); in assay [3], 56% (active); in assay [4], 0.94%.
As to `CCCCCCCn1ccc(=N)cc1`, the inhibition is 44.1% (active) in assay [1], 86.7% (active) in assay [2], 77.7% (active) in assay [3] and 67.9% (active) in assay [4].
Taken in the same sequence, the figures for `CCCCCOc1ccc(NC(=O)CSc2cccc3cccnc23)cc1` were -12.7%, 42.7% (active), 26.9% and -9.81%.
For the compound `Cc1cccc(NC(=O)CSc2nnc([C@@H]3CCCN3C(=O)OC(C)(C)C)o2)c1C`, the inhibition in assay [1] is 33.4% (active); in assay [2], 66.2% (active); in assay [3] it was 73.5% (active); in assay [4], -39.9%.
As to `Cn1c(=O)n(C)c2cc(NC(=O)CSc3nnc(-c4ccccc4O)n3-c3ccccc3)ccc21`, the inhibition is 30.1% (active) in assay [1], 58.8% (active) in assay [2], 54.8% (active) in assay [3] and -42.1% in assay [4].
The matching figures for `O=C(NC1CCCCC1)c1ccc([N+](=O)[O-])o1`: 24.6%, 54.9% (active), 54.4% (active) and -17.1%.
As to `CC(=O)Oc1ccc2oc(=O)c3c(c2c1)CCCN3C(=O)CN1CCN(c2ncccn2)CC1`, the inhibition in assay [1] is 12.8%; in assay [2] it was 58% (active); in assay [3], 66.4% (active); in assay [4], -13.8%.
Taken in the same sequence, the figures for `COC(=O)c1cc2c(-c3ccccc3)cc3ccccn3c-2c1C(=O)OC` were 11.5%, 62.3% (active), 54.5% (active) and 0.7%.

As a reminder, the inhibition is the drop in the measured response relative to a control, in per cent.
